{
  "source": "PubChem BioAssay AID1259313",
  "about": "(Sanford-Burnham Center for Chemical Genomics, 2017)",
  "note": "Among all 340,000 compounds or so, about 8,500 (2.5%) were called active.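 The calls were made as follows: active = melting temperature shift of at least 10% of the positive control shift, at one fixed dose; inactive = the rest.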 The entries come from a sample that favours actives as a whole.",
  "data": [
    {"tested_on": "Glutamate receptor ionotropic, NMDA 3A (GRIN3A) ligand-binding domain", "assay": "NR3A LBD thermal stabilization by compounds – biophysical, differential scanning fluorimetry, uHTS, primary screen (AID 1259313)", "conditions": "at 25 µM, stronger effect = higher value, 0% = protein alone, 100% = glycine-bound protein", "values": [
      {"smiles": "Cc1ccc(-c2nnc(C)c(N3CC(C)OC(C)C3)n2)cc1", "note": "(stereo unspecified)", "Tm shift relative to glycine control": "-2.74% (inactive)"},
      {"smiles": "O=C(Nc1cccc(Br)c1)c1ccc2snnc2c1", "Tm shift relative to glycine control": "-4.74% (inactive)"},
      {"smiles": "CCOC(=O)c1sc(NC(=O)c2sc(C)nc2C)nc1C", "Tm shift relative to glycine control": "3.53% (inactive)"},
      {"smiles": "C/C(=N\\Nc1ccc(Cl)nn1)c1ccccc1O", "Tm shift relative to glycine control": "-6.71% (inactive)"},
      {"smiles": "Cc1ccsc1C1C(C#N)=C(N)OC2=C1C(=O)CC(C)(C)C2", "note": "(stereo unspecified)", "Tm shift relative to glycine control": "-2.21% (inactive)"},
      {"smiles": "C[C@@H](Nc1nc(-c2ccccc2)nc2c1oc1ccccc12)C(=O)O", "Tm shift relative to glycine control": "5.42% (inactive)"},
      {"smiles": "O=C(Nc1nccs1)C1CCCN1S(=O)(=O)c1cccc2cccnc12", "note": "(stereo unspecified)", "Tm shift relative to glycine control": "0.08% (inactive)"},
      {"smiles": "CC(=O)NC(=S)Nc1ccc(NC(=O)c2cccnc2)cc1", "Tm shift relative to glycine control": "2.02% (inactive)"},
      {"smiles": "O=C(CN1C(=O)C2C3C=CC(C3)C2C1=O)Nc1nc(-c2ccccn2)cs1", "note": "(stereo unspecified)", "Tm shift relative to glycine control": "17.6% (active)"},
      {"smiles": "COc1ccc2nc(C)cc(Nc3cccc(C(=O)O)c3)c2c1", "Tm shift relative to glycine control": "-1.4% (inactive)"},
      {"smiles": "Nc1c(-c2ccc(F)cc2)cnn1C1CCS(=O)(=O)C1", "note": "(stereo unspecified)", "Tm shift relative to glycine control": "-1.17% (inactive)"},
      {"smiles": "CC(C)NC(=O)C(=O)NCCCOC(C)C", "Tm shift relative to glycine control": "18.7% (active)"},
      {"smiles": "O=c1c2cc(Br)ccc2nc(-c2cccc(Cl)c2)n1O", "Tm shift relative to glycine control": "-8.87% (inactive)"},
      {"smiles": "Cc1cc(NC(=O)C(C)SCC(=O)Nc2cccc(S(=O)(=O)N3CCCCCC3)c2)no1", "note": "(stereo unspecified)", "Tm shift relative to glycine control": "-1.57% (inactive)"},
      {"smiles": "CCN1C(=O)[C@H]2[C@@H](c3ccc(-c4ccc(OC)cc4)cc3)N[C@@](Cc3ccccc3)(C(=O)OC)[C@H]2C1=O", "Tm shift relative to glycine control": "-3.39% (inactive)"},
      {"smiles": "O=C(Oc1ccc(F)cc1)N1CCOCC1", "Tm shift relative to glycine control": "1.08% (inactive)"},
      {"smiles": "COc1ccc(NC(=S)Nc2ccc(S(N)(=O)=O)cc2)c(C)c1", "Tm shift relative to glycine control": "-1.86% (inactive)"},
      {"smiles": "O=C(CSc1nc2ccccc2c(=O)[nH]1)Nc1nc(-c2ccc(Br)cc2)cs1", "Tm shift relative to glycine control": "36.1% (active)"},
      {"smiles": "COc1cccc(CC2(CO)CCCN(Cc3ccc(OC(F)F)cc3)C2)c1", "note": "(stereo unspecified)", "Tm shift relative to glycine control": "25.6% (active)"},
      {"smiles": "COc1ccc(CCNC(=O)CCc2ccccc2O)cc1OC", "Tm shift relative to glycine control": "19.5% (active)"},
      {"smiles": "COC(=O)C(NS(=O)(=O)c1ccc(F)cc1)c1ccccc1", "note": "(stereo unspecified)", "Tm shift relative to glycine control": "0% (inactive)"},
      {"smiles": "CSCCC(NC(=O)c1ccc(Cl)cc1Cl)C(=O)NNC(=O)c1csc(N2CCOCC2)n1", "note": "(stereo unspecified)", "Tm shift relative to glycine control": "-1.92% (inactive)"},
      {"smiles": "C=CCn1c(=NC(=O)c2ccc(S(=O)(=O)N3CCCC3)cc2)sc2cc(NC(C)=O)ccc21", "Tm shift relative to glycine control": "18.6% (active)"},
      {"smiles": "O=C(COc1nsnc1N1CCOCC1)Nc1ccccc1Cl", "Tm shift relative to glycine control": "1.49% (inactive)"},
      {"smiles": "COc1ccc(C(CNC(=O)c2cccnc2SC)N2CCOCC2)cc1", "note": "(stereo unspecified)", "Tm shift relative to glycine control": "-0.34% (inactive)"},
      {"smiles": "COc1cccc(CC2(CO)CCCN(Cc3nc(-c4cccs4)oc3C)C2)c1", "note": "(stereo unspecified)", "Tm shift relative to glycine control": "-1.72% (inactive)"},
      {"smiles": "Cc1cccc(OCCC(=O)Nc2cc(S(=O)(=O)N3CCCCC3)ccc2N2CCOCC2)c1", "Tm shift relative to glycine control": "6.71% (inactive)"},
      {"smiles": "CCc1cc(-c2nnc(SCC(=O)NC3CC3)n2C)cs1", "Tm shift relative to glycine control": "-0.41% (inactive)"},
      {"smiles": "Cc1cccc(OCc2ccc(C(=O)Nc3ccc(F)cc3)cc2)c1", "Tm shift relative to glycine control": "13.3% (active)"},
      {"smiles": "CC(C)C(=O)Nc1cccc(NC(=O)c2ccc([N+](=O)[O-])cc2Cl)c1", "Tm shift relative to glycine control": "-1.57% (inactive)"},
      {"smiles": "COc1ccc2nc(Nc3nc4cc5c(cc4s3)OCCO5)sc2c1", "Tm shift relative to glycine control": "12.4% (active)"},
      {"smiles": "NS(=O)(=O)c1ccc(CCNc2nc(C(F)(F)F)nc3ccccc23)cc1", "Tm shift relative to glycine control": "-7.08% (inactive)"},
      {"smiles": "CC(C)(C)NC(=O)COc1ccc(CNc2ccc3[nH]c(=O)[nH]c3c2)cc1", "Tm shift relative to glycine control": "-1.72% (inactive)"},
      {"smiles": "Nc1ccccc1/C=N\\N=C/c1ccccc1N", "Tm shift relative to glycine control": "10.2% (active)"},
      {"smiles": "CC1CCCC(NC(=O)c2cc(S(=O)(=O)N3CCCCC3)ccc2Cl)C1C", "note": "(stereo unspecified)", "Tm shift relative to glycine control": "-1.61% (inactive)"},
      {"smiles": "CNc1ccc(SC#N)cc1", "Tm shift relative to glycine control": "-0.62% (inactive)"},
      {"smiles": "Cc1nn(C)cc1/C=C1\\CCC/C(=C\\c2cn(C)nc2C)C1=O", "Tm shift relative to glycine control": "-1.19% (inactive)"},
      {"smiles": "CC(N=Cc1nc(-c2ccccc2)oc1O)c1ccccc1", "note": "(stereo unspecified)", "Tm shift relative to glycine control": "1.17% (inactive)"},
      {"smiles": "COc1cccc(N2CC(C(=O)NCc3n[nH]c(=O)c4ccccc34)CC2=O)c1", "note": "(stereo unspecified)", "Tm shift relative to glycine control": "-0.43% (inactive)"},
      {"smiles": "Cc1ccc(C)c(NC(=O)c2cc(-c3cc(C)cc(C)c3O)n[nH]2)c1", "Tm shift relative to glycine control": "0.62% (inactive)"},
      {"smiles": "Nc1ccc(S(=O)(=O)Nc2nccc(/C=C/c3ccc(Br)s3)n2)cc1", "Tm shift relative to glycine control": "3.72% (inactive)"},
      {"smiles": "Cc1ccc(S(=O)(=O)N2CCCCC2)cc1NC(=O)c1cccnc1", "Tm shift relative to glycine control": "-0.36% (inactive)"},
      {"smiles": "O=C(Nc1c(Cl)cccc1Cl)C1CCC1", "Tm shift relative to glycine control": "12.7% (active)"},
      {"smiles": "O=C(Nc1ccc(Br)cc1)c1cccc(NC(=O)C2C3CC4OC(=O)C2C4C3)c1", "note": "(stereo unspecified)", "Tm shift relative to glycine control": "-8.89% (inactive)"},
      {"smiles": "CC(=O)Nc1ccc(Nc2cc(C)nc(Nc3ccc(NC(C)=O)cc3)n2)cc1", "Tm shift relative to glycine control": "-4.37% (inactive)"},
      {"smiles": "COc1ccccc1Cn1c(C)nnc1-c1cnn(C)c1N", "Tm shift relative to glycine control": "1% (inactive)"},
      {"smiles": "Cc1cccc2nc(CNc3ccc(F)cc3)cn12", "Tm shift relative to glycine control": "-1.65% (inactive)"},
      {"smiles": "C/C(=N\\NC(=O)c1ccc(NS(=O)(=O)c2cccs2)cc1)c1ccc2ccccc2c1", "Tm shift relative to glycine control": "5.52% (inactive)"},
      {"smiles": "Cc1ccc(S(=O)(=O)N(C)c2ccc(OCC(=O)NC3=NCCS3)cc2)cc1", "Tm shift relative to glycine control": "-0.31% (inactive)"},
      {"smiles": "COc1cc2c(-c3ccc4c(c3)OCO4)c(-c3ccsc3)oc(=O)c2cc1OC", "Tm shift relative to glycine control": "12.9% (active)"},
      {"smiles": "Cc1c(C=O)c2ccccc2n1CCOc1ccccc1", "Tm shift relative to glycine control": "-1.12% (inactive)"},
      {"smiles": "COc1cc(NC(=O)c2ccccc2NS(=O)(=O)c2ccc(Cl)s2)cc(OC)c1", "Tm shift relative to glycine control": "21.3% (active)"},
      {"smiles": "O=C(NCCN1C(=O)C2C3C=CC(C3)C2C1=O)Nc1ccccn1", "note": "(stereo unspecified)", "Tm shift relative to glycine control": "-0.55% (inactive)"},
      {"smiles": "O=C(Nc1ccc(N2CCN(C(=O)C3CC3)CC2)cc1)c1cccs1", "Tm shift relative to glycine control": "0.36% (inactive)"},
      {"smiles": "Cc1nn(Cc2ccccc2)c2c1C(c1ccccc1)C(C#N)=C(N)O2", "note": "(stereo unspecified)", "Tm shift relative to glycine control": "2.39% (inactive)"},
      {"smiles": "COc1ccc(CNC(=O)CNC(=O)c2sc3ccccc3c2Cl)cc1OC", "Tm shift relative to glycine control": "1.07% (inactive)"},
      {"smiles": "COc1ccc(C(C(O)C(=O)c2c[nH]c3ccccc23)N2CCN(c3ccccc3)CC2)cc1", "note": "(stereo unspecified)", "Tm shift relative to glycine control": "-1.26% (inactive)"},
      {"smiles": "O=C(CN1C(=O)CCS(=O)(=O)c2ccccc21)NCc1ccc(F)cc1", "Tm shift relative to glycine control": "-2.05% (inactive)"},
      {"smiles": "Cc1ccc2cc(C)c(N3CCC(C)CC3)nc2c1", "Tm shift relative to glycine control": "3.71% (inactive)"},
      {"smiles": "O=C(c1ccco1)N1CCN=C1SCc1cccc(Cl)c1", "Tm shift relative to glycine control": "0.08% (inactive)"},
      {"smiles": "CC(NC(=O)c1ccccc1SCC(=O)N1CCCC1)c1ccccc1", "note": "(stereo unspecified)", "Tm shift relative to glycine control": "1.13% (inactive)"}
    ]}
  ]
}
